The source of these data is PubChem BioAssay (NCI).

This is part of a sample that, as a whole, favours compounds with a hit. Of some 83,000 tested, about 20% had one in any assay.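 Single-dose data. Exposure time 48 hours. Values below 10 considered active.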 A number with no mark means an inactive call. Calls of active or inactive are those of the source.

The subject of the first assay is SN12C renal. Briefly: NCI-60 one-dose screen, 48 h (100 = growth as untreated, 0 = no growth, -100 = all killed). Particulars: 10 µM unless noted.
Take `C=CCn1c(C)nc2cc(Nc3nc(N4CCCC4)nc4ccccc34)ccc21`: the growth was 90.3%.
Take `Cc1ccc(/C=C/c2c(C(=O)/C=C/c3ccc(Cl)cc3)c(C)nc3ccccc23)cc1`: the growth was -49.2% (active).
The same measure, in the same setting: to `COc1cc(/C=C/C(=O)c2cccc(-n3cc(-c4ccccc4)[nH]c3=O)c2)ccc1O` belongs 27.9%; to `C=CCOC1=CC(=O)c2ccccc2C1=O`, 82.9%.
In the case of `Cn1cc(-c2csc(-c3ccccc3)n2)c2cccnc21`, the growth is -58.2% [100 µM] (active).
Still for that read-out and setting: the same measure for `c1ccc(-c2nc([P+](c3ccccc3)(c3ccccc3)c3ccccc3)c(N3CCOCC3)o2)cc1`: 1.32% (active).
For `O=C(COc1ccc(/C=C2\Oc3ccccc3C2=O)cc1)Nc1nc2c(s1)CCCC2`, the growth was 46%.
Take `COc1ccc(C2c3ccc4ccccc4c3Oc3nc(C)[nH]c(=O)c32)cc1` (centres undefined): the growth is 99.4%.
Same read-out and setting: to `CN(C)c1ccc(-c2ccc3[nH]c(=O)nc(-c4ccccc4)c3c2)cn1` belongs 50.7%.
Still for that read-out and setting: to `O=C1/C(=C\c2c[nH]c3ccccc23)c2ccccc2N1c1c(Cl)cccc1Cl` belongs -29.6% (active); to `Cc1cc(/C=C\c2ccc3ccccc3[n+]2C)c(O)c2ncccc12`, 3.73% (active); to `O=C1N=c2cc3c(cc2=C/C1=C/c1sc(=S)n(CCc2ccc(O)cc2)c1O)OCCO3`, 5.51% (active).
The same measure, in the same setting: the same measure for `N#Cc1nc(C#N)c(Sc2ccccc2)c(Sc2ccccc2)c1Sc1ccccc1`: 0.446% (active).
As to `Cc1cc(NCCCCNc2ccnc3cc(Cl)ccc23)nc(Nc2ccc(C(=O)N3CCCC3)cc2)n1`, the growth is 70.4%.
As for `CC(C)CCC[C@@H](C)[C@H]1CC[C@H]2[C@@H](Nc3ccc(O)cc3)CCC[C@]12C`, the growth was 108%.
The same measure, in the same setting: the same measure for `O=C(c1ccccc1)c1c(/C=C/c2ccc(Cl)cc2)nc2ccccc2c1/C=C/c1cccs1`: 90.2%.
On the same count and under the same terms, the same measure for `CC(=O)n1c(-c2ccc(Cl)cc2)nc2c(c1=O)C(c1ccc(Cl)cc1)c1sc3c(Cl)cccc3c1O2` (centres undefined): -0.0627% (active); for `CN1CCN(CCCOc2ccc3nc(Nc4ccc(F)c(F)c4)ccc3c2)CC1`: 68%.
On the same count and under the same terms, to `CS(=O)c1cccc(-c2ccc3nc(N)n(-c4ccc(C(F)(F)F)cc4)c(=O)c3c2)c1` (centres undefined) belongs 96.3%.
Regarding `COc1ccc2[nH]c(O)c(/C=c3/cc4c(c(-c5ccc(F)c(OC)c5)n3)=Nc3ccccc3-4)c2c1`, the growth was 88.6%.
Consider `CC(=O)C(C)Cc1cc2c(cc1C)C(C)(C)CCC2(C)C` (centres undefined), for which the growth was 103%.
Same read-out and setting: to `COc1cc(/C=C2\C(=O)ON=C2C)cc(OC)c1OC` belongs 98.3%; to `CCCCn1c(=O)c2c(nc3n2CCCN3CCc2ccc(OCC(=O)NCCN(CC)CC)cc2)n(CCCC)c1=O`, 64.6%; to `COc1cc2c(cc1-c1c(C)noc1C)ncc1nc(C3CCC(F)(F)CC3)n(C3CCC(OC(F)F)CC3)c12` (centres undefined), 76.6%.
As to `CCN(CCNc1ccc(C)c2sc3ccccc3c(=O)c12)CC(C)(C)O`, the growth was 101%.
Same read-out and setting: the same measure for `CCCCCCCCCCCCCCCCCCOc1ccccc1CC(=O)OCCC[N+](C)(C)C`: 36%.
On the same count and under the same terms, to `COc1ccc(C(=NN=C(N)N)c2ccc(OC)cc2)cc1` belongs 49.9%.
As to `Cc1c(C(=O)N[C@@H](Cc2ccccc2)C(=O)C(=O)NCCc2ccccc2)[nH]c2ccccc2c1=O`, the growth was 83.4%.
Take `CC1(c2ccccc2)NC(=O)N(NC(=O)CSc2nc(-c3cccs3)nc3ccccc23)C1=O` (centres undefined): the growth was 100%.
Turning to `CCN(CC)Cc1cccc(C(=O)OC)c1`, the growth was 105%.
Same read-out and setting: to `CCCCc1ccc(Nc2ccc(Nc3ccc(CCCC)cc3S(=O)(=O)O)c3c2C(=O)c2ccccc2C3=O)c(S(=O)(=O)O)c1` belongs 91%; to `O=C(Nc1ccc(Cl)cc1)Nc1ccc(Cl)c(C(F)(F)F)c1`, 6.93% (active); to `COc1cc(/C=N/Nc2ncc(-c3cc4cc5c(cc4o3)OCO5)s2)cc(OC)c1OC`, 71.2%.
The same measure, in the same setting: the same measure for `COc1ccc(-c2nc3c(N)c(CO)c(C)nc3o2)cc1`: 106%.
Turning to `c1ccc(Nc2nc(-c3ccccn3)cs2)nc1`, the growth is 13.4%.
For the molecule `Cc1ccc(S(=O)(=O)Oc2cc(OS(=O)(=O)c3ccc(C)cc3)cc(OS(=O)(=O)c3ccc(C)cc3)c2)cc1`, the growth was 107%.
Still for that read-out and setting: to `COc1ccc(NC(=O)c2nc(-c3cc(OC)c(OC)c(OC)c3)n(-c3cccc4ccccc34)n2)cc1OC` belongs 52.9%.
Still for that read-out and setting: to `COc1ccc(C2C(c3nn[nH]n3)=C(N)Oc3c2ccc2ccccc32)cc1` (centres undefined) belongs 64.9%.

The next assay concerns UO-31 renal. Described as above. Particulars: 10 µM unless noted.
In the case of `CN(C)c1ccc(-c2ccc3[nH]c(=O)nc(-c4ccccc4)c3c2)cn1`, the growth is 53%.
Still for that read-out and setting: the same measure for `Cc1cc(/C=C\c2ccc3ccccc3[n+]2C)c(O)c2ncccc12`: 16.8%; for `N#Cc1nc(C#N)c(Sc2ccccc2)c(Sc2ccccc2)c1Sc1ccccc1`: -72.1% (active).

A further assay has as its system TK-10 renal. The description is as above. Particulars: 10 µM unless noted.
As to `C=CCn1c(C)nc2cc(Nc3nc(N4CCCC4)nc4ccccc34)ccc21`, the growth is 108%.
Still for that read-out and setting: to `Cc1ccc(/C=C/c2c(C(=O)/C=C/c3ccc(Cl)cc3)c(C)nc3ccccc23)cc1` belongs 26.5%; to `COc1cc(/C=C/C(=O)c2cccc(-n3cc(-c4ccccc4)[nH]c3=O)c2)ccc1O`, 81.6%.
With `C=CCOC1=CC(=O)c2ccccc2C1=O`, the growth was 113%.
Still for that read-out and setting: the same measure for `Cn1cc(-c2csc(-c3ccccc3)n2)c2cccnc21`: -45.7% [100 µM] (active); for `c1ccc(-c2nc([P+](c3ccccc3)(c3ccccc3)c3ccccc3)c(N3CCOCC3)o2)cc1`: 29.9%.
Still for that read-out and setting: to `O=C(COc1ccc(/C=C2\Oc3ccccc3C2=O)cc1)Nc1nc2c(s1)CCCC2` belongs 79.7%.
The same measure, in the same setting: the same measure for `COc1ccc(C2c3ccc4ccccc4c3Oc3nc(C)[nH]c(=O)c32)cc1` (centres undefined): 116%; for `CN(C)c1ccc(-c2ccc3[nH]c(=O)nc(-c4ccccc4)c3c2)cn1`: 82.8%; for `O=C1/C(=C\c2c[nH]c3ccccc23)c2ccccc2N1c1c(Cl)cccc1Cl`: -29.4% (active).
As to `Cc1cc(/C=C\c2ccc3ccccc3[n+]2C)c(O)c2ncccc12`, the growth is 23.2%.
Consider `O=C1N=c2cc3c(cc2=C/C1=C/c1sc(=S)n(CCc2ccc(O)cc2)c1O)OCCO3`, for which the growth was 90.3%.
For the molecule `N#Cc1nc(C#N)c(Sc2ccccc2)c(Sc2ccccc2)c1Sc1ccccc1`, the growth was -36.8% (active).
The same measure, in the same setting: the same measure for `Cc1cc(NCCCCNc2ccnc3cc(Cl)ccc23)nc(Nc2ccc(C(=O)N3CCCC3)cc2)n1`: 115%; for `CC(C)CCC[C@@H](C)[C@H]1CC[C@H]2[C@@H](Nc3ccc(O)cc3)CCC[C@]12C`: 83%; for `O=C(c1ccccc1)c1c(/C=C/c2ccc(Cl)cc2)nc2ccccc2c1/C=C/c1cccs1`: 99%.
On the same count and under the same terms, the same measure for `CC(=O)n1c(-c2ccc(Cl)cc2)nc2c(c1=O)C(c1ccc(Cl)cc1)c1sc3c(Cl)cccc3c1O2` (centres undefined): -7.43% (active); for `CN1CCN(CCCOc2ccc3nc(Nc4ccc(F)c(F)c4)ccc3c2)CC1`: 41.7%; for `CS(=O)c1cccc(-c2ccc3nc(N)n(-c4ccc(C(F)(F)F)cc4)c(=O)c3c2)c1` (centres undefined): 94.7%.
With `COc1ccc2[nH]c(O)c(/C=c3/cc4c(c(-c5ccc(F)c(OC)c5)n3)=Nc3ccccc3-4)c2c1`, the growth is 87.2%.
Same read-out and setting: the same measure for `CC(=O)C(C)Cc1cc2c(cc1C)C(C)(C)CCC2(C)C` (centres undefined): 100%; for `COc1cc(/C=C2\C(=O)ON=C2C)cc(OC)c1OC`: 104%; for `CCCCn1c(=O)c2c(nc3n2CCCN3CCc2ccc(OCC(=O)NCCN(CC)CC)cc2)n(CCCC)c1=O`: 71.7%.
The same measure, in the same setting: the same measure for `COc1cc2c(cc1-c1c(C)noc1C)ncc1nc(C3CCC(F)(F)CC3)n(C3CCC(OC(F)F)CC3)c12` (centres undefined): 41.3%; for `CCN(CCNc1ccc(C)c2sc3ccccc3c(=O)c12)CC(C)(C)O`: 89.7%; for `CCCCCCCCCCCCCCCCCCOc1ccccc1CC(=O)OCCC[N+](C)(C)C`: 50.1%.
Consider `COc1ccc(C(=NN=C(N)N)c2ccc(OC)cc2)cc1`, for which the growth is 40.1%.
On the same count and under the same terms, to `Cc1c(C(=O)N[C@@H](Cc2ccccc2)C(=O)C(=O)NCCc2ccccc2)[nH]c2ccccc2c1=O` belongs 118%; to `CC1(c2ccccc2)NC(=O)N(NC(=O)CSc2nc(-c3cccs3)nc3ccccc23)C1=O` (centres undefined), 113%; to `CCN(CC)Cc1cccc(C(=O)OC)c1`, 92.5%.
On to `CCCCc1ccc(Nc2ccc(Nc3ccc(CCCC)cc3S(=O)(=O)O)c3c2C(=O)c2ccccc2C3=O)c(S(=O)(=O)O)c1`, for which the growth was 114%.
Same read-out and setting: the same measure for `O=C(Nc1ccc(Cl)cc1)Nc1ccc(Cl)c(C(F)(F)F)c1`: 18.1%.
For `COc1cc(/C=N/Nc2ncc(-c3cc4cc5c(cc4o3)OCO5)s2)cc(OC)c1OC`, the growth was 101%.
On to `COc1ccc(-c2nc3c(N)c(CO)c(C)nc3o2)cc1`, for which the growth is 85%.
In the case of `c1ccc(Nc2nc(-c3ccccn3)cs2)nc1`, the growth was 37%.
Consider `Cc1ccc(S(=O)(=O)Oc2cc(OS(=O)(=O)c3ccc(C)cc3)cc(OS(=O)(=O)c3ccc(C)cc3)c2)cc1`, for which the growth was 156%.
Same read-out and setting: to `COc1ccc(NC(=O)c2nc(-c3cc(OC)c(OC)c(OC)c3)n(-c3cccc4ccccc34)n2)cc1OC` belongs 44.8%.
Same read-out and setting: to `COc1ccc(C2C(c3nn[nH]n3)=C(N)Oc3c2ccc2ccccc32)cc1` (centres undefined) belongs 43.8%.
